The panel holds about 83,000 compounds, 20% with a hit somewhere; the sample as a whole holds those more often.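 Cells were grown in 96-well plates and exposed to the test compound at a single concentration for 48 hours; results are reported as percent growth, with values below 10 considered active.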 Values without a mark were called inactive. Activity calls are given as the source filed them.

These results are taken from PubChem BioAssay (NCI).

Test in all cases: NCI-60 one-dose screen, 48 h (100 = growth as untreated, 0 = no growth, -100 = all killed)
For assay [1], the system named is HCT-15 colon. To be noted: 10 µM unless noted.
Assay [2] concerns HT29 colon. The note with it: 10 µM unless noted.
The subject of assay [3] is SNB-75 CNS. To be noted: 10 µM unless noted.
For assay [4], the system named is SNB-19 CNS. The note with it: 10 µM unless noted.
The subject of assay [5] is U251 CNS. To be noted: 10 µM unless noted.
Assay [6] relates to PC-3 prostate. The note with it: 10 µM unless noted.
In assay [7] the test system is SK-MEL-5 melanoma. The note with it: 10 µM unless noted.
The subject of assay [8] is UACC-62 melanoma. The note with it: 10 µM unless noted.
The subject of assay [9] is LOX IMVI melanoma. The note with it: 10 µM unless noted.
In assay [10] the test system is SK-MEL-2 melanoma. To be noted: 10 µM unless noted.
Assay [11] has as its system SN12C renal. To be noted: 10 µM unless noted.
Assay [12] concerns UO-31 renal. The note with it: 10 µM unless noted.
Assay [13] has as its system TK-10 renal. To be noted: 10 µM unless noted.
Assay [14] relates to ACHN renal. To be noted: 10 µM unless noted.
The test system of assay [15] is CAKI-1 renal. The note with it: 10 µM unless noted.
Assay [16] relates to A498 renal. To be noted: 10 µM unless noted.
Assay [17] deals with MOLT-4 leukemia. The note with it: 10 µM unless noted.
The subject of assay [18] is EKVX NSCLC. The note with it: 10 µM.
Assay [19] deals with CCRF-CEM leukemia. To be noted: 10 µM.
Assay [20] has as its system SK-MEL-28 melanoma. The note with it: 10 µM unless noted.

`COC(=O)/C=C1/CCCCC1(C)C(=O)OC` (stereo not drawn): the growth in assay [1] is 93.1%; in assay [2], 102%; in assay [3], 91.6%; in assay [4], 102%; in assay [5], 97.2%; in assay [6], 102%. The growth in [7] is 112%; in assay [8], 106%; in assay [9], 102%; in [10], 108%; in [11] it was 101%; in assay [12] it was 95.3%. Further, the growth in assay [13] was 104%; in [14], 112%; in assay [15] it was 107%; in assay [16], 107%; in [17], 99.6%.
Turning to `O=C(O)/C(Br)=C/c1c[nH]c2ccc(Br)cc12`, the growth in [1] is 114%; in assay [2] it was 106%; in assay [3], 105%; in [4] it was 126%; in [5], 105%; in [6], 123%. Besides, the growth in assay [7] was 107%; in assay [8], 104%; in assay [9], 101%; in assay [10], 99%; in [18], 119%; in [11], 108%. Further, the growth in assay [12] is 88.8%; in assay [13], 117%; in assay [14] it was 104%; in [15], 97.6%; in assay [16], 132%; in [19], -46.1% (active). Further, in assay [17], the growth is 31.8%.
For the compound `Cc1ccc(S(=O)(=O)N/N=C2\CC3CCC2C3)cc1` (stereo not drawn), the growth is 96% in assay [1]; 108% in assay [2]; 85.7% in [3]; 101% in [4]; 96.8% in assay [5]; 95.8% in [6]. For the same compound, the growth is 99.8% in assay [7]; 103% in assay [8]; 103% in assay [9]; 108% in [10]; 99.9% in assay [11]; 93.9% in [12]. The growth is 122% in assay [13]; 94.7% in assay [14]; 97.7% in [16]; 100% in assay [19]; 109% in [17].
For the compound `Cn1cnc2nc[nH]c2c1=S`, the growth in assay [1] was 101%; in assay [2] it was 94.5%; in assay [3], 79.2%; in assay [4], 103%; in assay [5], 103%; in [6], 86.4%. Besides, the growth was 100% in assay [7]; 98.5% in [8]; 99.4% in assay [9]; 106% in assay [10]; 113% in assay [18]; 94.8% in assay [11]. The growth was 71.2% in assay [12]; 88.4% in assay [13]; 97% in [14]; 97.9% in [15]; 98.7% in [19]; 102% in [17].
Regarding `Cc1[nH]n(C(=S)Nc2nc3cc(Cl)c(F)cc3s2)c(=O)c1N=Nc1ccc(F)c(Cl)c1`, the growth was 101% in assay [1]; 112% in assay [2]; 86% in assay [3]; 89.7% in [4]; 95.9% in assay [5]; 98.1% in assay [6]. Moreover, the growth in assay [7] is 93.1%; in assay [8], 92.8%; in assay [9], 99%; in assay [20], 106%; in [18], 80.1%; in assay [11] it was 100%. The growth is 93% in assay [12]; 129% in [13]; 104% in assay [14]; 65.8% in [16]; 19.3% in [19]; -16.5% (active) in assay [17].
Take `Clc1ccc(I)c2ccccc12`: the growth is 96.4% in [1]; 111% in assay [2]; 96.5% in assay [3]; 110% in [4]; 96.3% in assay [5]; 102% in assay [6]. For the same compound, the growth in assay [7] was 109%; in assay [8], 111%; in assay [9] it was 59.4%; in [20] it was 114%; in assay [11], 111%; in assay [12], 82.6%. The growth in assay [13] was 92.6%; in assay [14], 103%; in assay [15] it was 95.6%; in assay [16], 117%; in assay [17], 98.9%.
With `COc1cc(N2C(=O)C=CC2=O)ccc1N1C(=O)C=CC1=O`, the growth is 109% in assay [1]; 102% in assay [2]; 90.2% in [3]; 107% in assay [4]; 97.5% in assay [5]; 94.8% in assay [6]. Also, the growth in [7] was 104%; in assay [8], 106%; in assay [9], 99.1%; in assay [10], 113%; in assay [18] it was 94.2%; in [11], 105%. Besides, the growth in assay [12] was 87.1%; in assay [13], 86.4%; in assay [14], 96.6%; in [15], 93.7%; in [16] it was 74.9%; in assay [19], 18.9%. For the same compound, the growth in assay [17] was 100%.
As to `O=C1OC(c2ccc(-c3ccccc3)cc2)=C/C1=C/c1c2ccccc2cc2ccccc12`, the growth was 74.8% in assay [1]; 103% in assay [2]; 78.7% in assay [3]; 94.1% in assay [4]; 98% in assay [5]; 98.5% in assay [6]. Further, the growth is 104% in assay [7]; 99.3% in [8]; 95.8% in assay [9]; 87.7% in assay [20]; 65.5% in [18]; 101% in [11]. The growth in [12] was 92.8%; in assay [16] it was 83.7%; in assay [19], 69.9%; in [17], 72.6%.
`CCCCN(CCCC)CCCNc1c2c(nc3ccc(Cl)cc13)CCCC2`: the growth in assay [1] is 74.2%; in assay [2], 45.7%; in assay [3], 88.4%; in [4], 102%; in assay [5], 101%; in assay [6] it was 95.5%. For the same compound, the growth is 106% in assay [7]; 108% in assay [8]; 90.4% in [9]; 101% in [10]; 95.5% in [18]; 93.2% in assay [11]. For the same compound, the growth in assay [12] is 72.7%; in [13] it was 86.3%; in assay [14], 102%; in [19] it was 98.1%; in [17], 94.9%.
